The text below walks through data of PubChem BioAssay AID1259421 (Broad Institute, 2018).

The structures appear in SMILES notation. “And” between values parts separate entries of the source, which are not always exact repeats. Identical values can stand only once. Hit rate of the full screen: of about 6,400 compounds, about 610 (9.5%) were called active. Cut-off read from the data, not from the text of the source: active = activity change below about -70%; inconclusive = no clear call, values can overlap the other calls; inactive = above that. The sample as a whole holds a higher share of actives than the screen did. Some compounds were tested as several samples or in several runs, with calls that do not always agree. Where a SMILES comes first, the peptide text is derived from it. The star is where a group is joined. PhAc = O=C(Cc1ccccc1)*

A short description of the assay: Toxoplasma gondii ME49Luc growth in HeLa cells, luciferase, no IFN-y, primary screen (AID 1259421). The conditions noted are these: T. gondii ME49Luc in HeLa, 72 h, stronger effect = lower value, concentration not given here.
In the case of `O=C(O)[C@H](O)[C@@H](O)[C@H](O[C@@H]1O[C@H](CO)[C@H](O)[C@H](O)[C@H]1O)[C@H](O)CO`, the activity change, negative = inhibition was 11.1% (inactive).
The same measure for `c1ccc(CNc2ncnc3ccccc23)cc1`: -3.07% (inactive).
The same measure for `CC[C@@H](C(=O)[C@@H](C)[C@@H](O)[C@H](C)[C@@H]1O[C@@H]([C@@H](CC)C(=O)O)CC[C@@H]1C)[C@H]1O[C@]2(C=C[C@@H](O)[C@]3(CC[C@@](C)(C4CC[C@](O)(CC)[C@H](C)O4)O3)O2)[C@H](C)C[C@@H]1C` (stereo partly specified): -83.1% (active); for `C=C1/C(=C/C=C2\CCC[C@]3(C)[C@@H]([C@H](C)/C=C/[C@@H](C)C(C)C)CC[C@@H]23)C[C@@H](O)C[C@@H]1O`: -75% (active).
For the compound `CN(C)/N=N/c1nc[nH]c1C(N)=O`, the activity change, negative = inhibition was -84.8% (active) and -88.3% (active) and -94.9% (active).
The same measure for `OC(CN1CCNCC1)Cn1c2ccc(Br)cc2c2cc(Br)ccc21` (stereo unspecified): -61.8% (inactive).
`C[C@H]1[C@H](OC(=O)CCC(=O)O)O[C@@H]2O[C@@]3(C)CC[C@H]4[C@H](C)CC[C@@H]1[C@@]24OO3`: the activity change, negative = inhibition is -80.6% (active).
The same measure for `C[C@H](CCC(=O)O)[C@H]1CCC2C3C(=O)CC4CC(=O)CC[C@]4(C)C3CC(=O)[C@@]21C` (stereo partly specified): 8.53% (inactive) and 10.4% (inactive); for `Cc1nc(Cn2cnc3c2c(=O)n(C)c(=O)n3C)no1`: 8.05% (inactive).
In the case of `N#CCC(=O)NN`, the activity change, negative = inhibition is 10.7% (inactive).
On to `O=C1C(=O)N(Cc2ccc(Cl)c(Cl)c2)c2ccccc21`, for which the activity change, negative = inhibition is 25.2% (inactive) and 12.2% (inactive).
`CC(C)C1CCC(C(=O)N[C@@H](Cc2ccccc2)C(=O)O)CC1` (stereo partly specified): the activity change, negative = inhibition was -3.8% (inactive).
The same measure for `N[C@@H]1CCCCN(c2c(F)cc3c(=O)c(C(=O)O)cn(C4CC4)c3c2Cl)C1`: 4.72% (inactive); for `Nc1nc(Nc2ccccc2)nc2c1ncn2C1OC(CO)C(O)C1O` (stereo unspecified): 3.98% (inactive); for `c1cc(-c2cnn3cc(-c4ccc(OCCN5CCCCC5)cc4)cnc23)ccn1`: -69.4% (inactive).
The same measure for `CCc1ccc(C(=O)C(C)CN2CCCCC2)cc1` (stereo unspecified): 8.8% (inactive) and 14.4% (inactive); for `NC(N)=NCCC[C@@H](N)C(=O)O`: 13.4% (inactive); for `O=C(NCc1ccccc1)c1csc(Nc2ccncn2)n1`: -56.6% (inactive).
Take `CCCN1CCN(c2ccc(C(=O)NC3(C(=O)NCC#N)CCCCC3)cc2)CC1`: the activity change, negative = inhibition was 15.1% (inactive).
The same measure for `CC(C)(C)n1nc(-c2cccc3ccccc23)c2c(N)ncnc21`: -64.8% (inactive) and -76.3% (active); for `COC1CCC(N(C(=O)C2CCC(C)CC2)c2cc(C3=CCCCC3)sc2C(=O)O)CC1` (stereo unspecified): 5.25% (inactive).
The same measure for `O=C1C(c2c(O)[nH]c3ccccc23)=Nc2ccccc21`: -5.14% (inactive); for `C=C[C@]1(C)C[C@@H](OC(=O)CSC(C)(C)CNC(=O)[C@H](N)C(C)C)[C@@]2(C)[C@H](C)CC[C@]3(CCC(=O)[C@H]32)[C@@H](C)[C@@H]1O`: -20.2% (inactive); for `NC(Cc1ccc(F)cc1)C(=O)O` (stereo unspecified): 2.32% (inactive).
The same measure for `CCCC[C@@H](CC)COC(=O)C(C#N)=C(c1ccccc1)c1ccccc1`: -53.6% (inactive); for `CC[C@@]1(O)C(=O)OCc2c1cc1n(c2=O)Cc2c-1nc1cc(F)c(C)c3c1c2[C@@H](N)CC3`: -89.9% (active).
Consider `O=C(/C=C/c1ccc(O)c(O)c1)O[C@@H]1C[C@](OC(=O)/C=C/c2ccc(O)c(O)c2)(C(=O)O)C[C@@H](O)[C@H]1O`, for which the activity change, negative = inhibition was 2.12% (inactive).
The same measure for `COc1ccc2c(=O)c(CC(=O)O)coc2c1`: 4.96% (inactive).
The same measure for `C=C1C(=O)[C@]23[C@H](O)[C@H]1CC[C@@H]2[C@@]12CO[C@]3(O)C[C@@H]1C(C)(C)CC[C@@H]2O`: -77.5% (active) and 3.05% (inactive); for `CC1(C)C2CC[C@]3(C)C(C(=O)C=C4[C@@H]5C[C@@](C)(C(=O)O)CC[C@]5(C)CC[C@]43C)[C@@]2(C)CC[C@@H]1OC(=O)CCC(=O)O` (stereo partly specified): 6.36% (inactive).
On to `CCn1ccnc1CC1COc2ccccc2O1` (stereo unspecified), for which the activity change, negative = inhibition is 16.5% (inactive) and 6.37% (inactive).
The same measure for `CCOC(=O)C1=C(N)Oc2ccc(Br)cc2[C@H]1[C@H](C#N)C(=O)OCC`: -65.8% (inactive); for `O=C(N[C@@H](CO)[C@H](O)c1ccc([N+](=O)[O-])cc1)C(Cl)Cl`: 5.04% (inactive); for `O=C(O)c1ccc(NC2OCC(O)C(O)C2O)cc1` (stereo unspecified): 11.7% (inactive).
Regarding `CC(C)C1C2CCC(C2)C1N` (stereo unspecified), the activity change, negative = inhibition is -31.8% (inactive).
For the compound `O=c1c2ccccc2nc2n1CCc1c-2[nH]c2ccccc12`, the activity change, negative = inhibition is 249% (inactive).
On to `CN1CCN(C2=Nc3cc(F)ccc3Cc3ccccc32)CC1`, for which the activity change, negative = inhibition is -3.95% (inactive).
As to `O=c1cc(-c2ccccc2)oc2cccc(O)c12`, the activity change, negative = inhibition was 21.2% (inactive).
The same measure for `Clc1cccc(C=NC=Nc2cccc(Cl)c2)c1`: -3.22% (inactive); for `CC(C)C[C@H](NC(=O)[C@@H](COC(C)(C)C)NC(=O)[C@H](Cc1ccc(O)cc1)NC(=O)[C@H](CO)NC(=O)[C@H](Cc1c[nH]c2ccccc12)NC(=O)[C@H](Cc1cnc[nH]1)NC(=O)[C@@H]1CCC(=O)N1)C(=O)N[C@@H](CCCN=C(N)N)C(=O)N1CCC[C@H]1C(=O)NNC(N)=O`: 8.64% (inactive); for `CCOC(=O)CNC(=O)[C@@H]1CCCN1C(=O)Cc1ccccc1` (PhAc-Pro-Gly-OEt): 13.8% (inactive).
For `C=C1/C(=C\C=C2\CCC[C@]3(C)[C@@H]([C@H](C)CCCC(C)C)CC[C@@H]23)C[C@@H](O)C[C@@H]1O`, the activity change, negative = inhibition was -54.9% (inactive).
Turning to `Cc1ccc(OCC(O)C(C)NC(C)C)c2c1CCC2` (stereo unspecified), the activity change, negative = inhibition is 14.3% (inactive).
For `CC(O)C1C(=O)N2C(C(=O)O)=C(C3CCCO3)SC12` (stereo unspecified), the activity change, negative = inhibition is 5.92% (inactive).
The same measure for `C=C[C@@](C)(/C=C/c1ccc(O)cc1)CCC=C(C)C`: 11.8% (inactive).
The same measure for `CSc1ccc2c(c1)C(N1CCN(C)CC1)Cc1ccccc1S2` (stereo unspecified): -82.4% (active) and -87% (active) and -85.3% (active); for `CC1(C)O[C@@H]2CC3C4CCC5=CC(=O)C=C[C@]5(C)[C@@]4(F)[C@@H](O)C[C@]3(C)[C@]2(C(=O)CO)O1` (stereo partly specified): -0.643% (inactive).
For the compound `CC(C)n1cnc2c(NCc3ccccc3O)nc(NCCCO)nc21`, the activity change, negative = inhibition was 1.44% (inactive).
As for `C=CCn1c(=O)n([C@@H]2O[C@H](CO)[C@@H](O)[C@H]2O)c2nc(N)[nH]c(=O)c21`, the activity change, negative = inhibition was -1.47% (inactive).
As for `CCC(=O)Nc1cccc(Oc2nc(Nc3ccc(N4CCN(C)CC4)cc3OC)ncc2Cl)c1`, the activity change, negative = inhibition is 7.36% (inactive).
The same measure for `NC(=S)N/N=C/c1ncccc1N`: -83.2% (active).
As to `CC(C)(C)c1cc(/C=C(\C#N)C(N)=S)cc(C(C)(C)C)c1O`, the activity change, negative = inhibition was -82.2% (active) and -86% (active).
As for `CN(C)Cc1ccc(-c2nc3cccc4c3n2CCNC4=O)cc1`, the activity change, negative = inhibition was 4.67% (inactive).
Regarding `CN(C)Cc1ccc(S(=O)(=O)n2ccc(/C=C/C(=O)NO)c2)cc1`, the activity change, negative = inhibition was -84.8% (active).
As for `OC[C@@H](O)[C@@H](O[C@@H]1O[C@H](CO)[C@H](O)[C@H](O)[C@H]1O)[C@H](O)[C@@H](O)CO`, the activity change, negative = inhibition was 24% (inactive).
As to `C[C@@H]1C(SC2CN(C3=NCCS3)C2)=C(C(=O)OCOC(=O)C(C)(C)C)N2C(=O)[C@H]([C@@H](C)O)[C@H]12`, the activity change, negative = inhibition is 3.05% (inactive).
The same measure for `CC(=O)NC1C(O)OC(COS(=O)(=O)O)C(OC2OC(C(=O)O)C(OC3OC(CO)C(OC4OC(C(=O)O)C(O)C(O)C4OS(=O)(=O)O)C(OS(=O)(=O)O)C3NS(=O)(=O)O)C(O)C2OS(=O)(=O)O)C1O` (stereo unspecified): 9.64% (inactive).
On to `CCOC(=O)c1cnc2oc3ccc(O)cc3c2c1-c1ccccc1`, for which the activity change, negative = inhibition was 6.27% (inactive).
Turning to `CC(C)(C#N)c1ccc(N2C(=O)OCc3cnc4ccc(-c5cnc6ccccc6c5)cc4c32)cc1`, the activity change, negative = inhibition was -90.7% (active).
In the case of `CCOc1cc(/C=C(/C#N)C(N)=O)cc(CSc2ccccc2)c1O`, the activity change, negative = inhibition was 32.6% (inactive).
Consider `Cc1[nH]c(=O)c(C#N)cc1-c1ccncc1`, for which the activity change, negative = inhibition is 46.4% (inactive) and 9.05% (inactive).
As for `C#C[C@]1(O)CC[C@@H]2C3[C@H](C)CC4=C(CCC(=O)C4)[C@H]3CC[C@@]21C` (stereo partly specified), the activity change, negative = inhibition is 5.27% (inactive).
Consider `O=C(OC1C[C@H]2CC[C@@H](C1)[N+]21CCCC1)C(O)(c1ccccc1)c1ccccc1` (stereo partly specified), for which the activity change, negative = inhibition is 13% (inactive).
The same measure for `CC(C)C(=O)OC[C@@]1(N=[N+]=[N-])O[C@@H](n2ccc(N)nc2=O)[C@H](OC(=O)C(C)C)[C@@H]1OC(=O)C(C)C`: 6.96% (inactive).
The same measure for `O=C(CCCCCN1C(=O)c2cccc3cccc(c23)C1=O)NO`: -90.6% (active).
The same measure for `CO[C@@H]1COCC[C@@H]1N[C@@H]1CC[C@@](C(=O)N2CCc3ncc(C(F)(F)F)cc3C2)(C(C)C)C1`: 3.98% (inactive).
Turning to `C[C@H]1CC2C([C@@H](O)C[C@@]3(C)C2CC[C@]3(O)C(=O)CO)[C@@]2(C)C=CC(=O)C=C12` (stereo partly specified), the activity change, negative = inhibition is 5.02% (inactive).
As for `CC(C)[N+]1(C)C2CCC1CC(OC(=O)C(CO)c1ccccc1)C2` (stereo unspecified), the activity change, negative = inhibition was 0.0846% (inactive).
The same measure for `COc1ccccc1OCC(O)CNC(C)C` (stereo unspecified): 17.1% (inactive) and 3.92% (inactive); for `NC(CC(F)C(=O)O)C(=O)O` (stereo unspecified): 4.86% (inactive).
The same measure for `COc1cc([C@@H]2c3cc4c(cc3[C@H](O)[C@H]3COC(=O)[C@@H]23)OCO4)cc(OC)c1OC`: -71% (active).
